uPA generation – cell surface uPA generation inhibition | cell surface uPA generation assay, qHTS | Potency, µM (titrated, usually from 38.3 µM), actives largely listed as inhibitors | hit rate 0.31% among 330,000; active = well fitted inhibition curve with a large enough effect; inconclusive = small, poorly fitted or top-dose-only effect; inactive = no such curve, though single readings can be large or run the other way; tested in mouse RAW 264.7 cells; also: nearly all actives have a fitted effect of over 55% in size
TCR act – activators of T cell receptors; Potency, µM (highest dose often 9.22 µM), usual class: activators; primary human leukocytes, anti-CD3, IL-2 HTRF, 48 h; 330,000 tested, under 10 active; AID 504894
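Human primary leukocytes + a-CD3 beads + cpd, 48 hr; IL-2 in supernatant by HTRF (ex 320nm / em 665nm). No co-stimulatory signal supplied.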
ClpP mod – qHTS Assay for Activators of ClpP. ATP-dependent Clp protease proteolytic subunit (Bacillus subtilis (strain 168)), P80244. purified B. subtilis ClpP, FRET peptide cleavage, 20 min. Potency, µM (series often up to 57.5 µM). hit rate 1.9% among 340,000. AID 651965, 2013; active = well fitted falling curve with a large enough effect; inconclusive = small, poorly fitted or top-dose-only effect; inactive = no such curve, though single readings can be large or run the other way; also: the source files actives as falling curves though it sought activators and does not explain the sign; nearly all actives have a fitted effect of over 65% in size
Target sequence (P80244 whole entry, looked up): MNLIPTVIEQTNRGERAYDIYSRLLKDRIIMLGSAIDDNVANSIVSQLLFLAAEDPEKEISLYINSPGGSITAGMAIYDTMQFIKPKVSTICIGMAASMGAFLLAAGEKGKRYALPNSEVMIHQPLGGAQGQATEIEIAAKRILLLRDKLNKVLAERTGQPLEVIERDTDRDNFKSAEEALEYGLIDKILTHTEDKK
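FRET quenching reversal measured ClpP activation: 10 microg/mL B. subtilis ClpP at pH 8 with the FRET-FV decapeptide, read at 430 nm after 320 nm excitation. The 20-min minus 0-min signal was scaled between DMSO/no-enzyme wells and ADEP (5.8 microM final).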
Sfp PPTase inh – inhibitors of Bacillus subtilis Sfp phosphopantetheinyl transferase; Q9F4F7; Potency, µM, actives largely listed as inhibitors; hit rate 3.5% among 310,000; Biochemical Sfp PPTase activity, qHTS;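 also: the enzyme is Sfp with the accession as filed and its product quenches rhodamine fluorescence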
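Fluorescence-quenching assay: 15 nM Sfp-PPTase preincubated 15 min at room temperature with compound, then 5 uM rhodamine-CoA and 12.5 uM BHQ-2-labelled YbbR peptide added. Fluorescence (ex 525/em 598 nm) read at start and after 30 min; difference gives rate.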
Numbers stand for hits; – = inactive; ? = inconclusive; · = no result shown. Compounds with a hit are over-represented: about 4.2% of the library has one in this group of screens. Unless noted, calls follow the shape of the dose curve; as a rule, active = well fitted curve in the direction sought with a large enough effect; inconclusive = small, poorly fitted or top-dose-only effect, or another doubt; inactive = no such curve, though single readings can be large; an effect the other way counts as inactive or inconclusive.

SMILES	uPA generation	TCR act	ClpP mod	Sfp PPTase inh
CC[n+]1c(/C=C(\C)SC)sc2ccccc21	–	–	–	79µM
C=C(C)C(O)/C=C/C=C/c1ccccc1 (centres undefined)	·	·	·	–
Cc1ccc2nc(-c3ccc(NC(=S)NC4CC(C)(C)NC(C)(C)C4)cc3)sc2c1	–	–	·	45µM
CC(C)NC(=O)c1ccc(COc2ccc(C(C)(C)C)cc2)o1	–	–	·	–
CC(=O)Nc1ccc(N=Nc2ccc(O)cc2)cc1	–	–	–	–
C(=N\Nc1ccc2nncn2n1)/c1ccco1	–	–	–	–
Cc1ccc(Nc2c(-c3ccc(C)o3)nc3ncccn23)cc1	–	–	·	11µM
Cc1nc2c(OCc3ccc(OC(F)F)cc3)cccn2c1N(C)C(=O)CCC1CCCC1	·	·	–	·
COc1ccccc1CC(=O)NC1CC(C)(C)NC(C)(C)C1	–	–	28µM	–
Cc1cccc(CN2CCN(C(=O)c3cccc4ccccc34)CC2)c1	–	–	32µM	–
Cc1ccc(C)c(C(C)NC(=O)c2ccc(Br)o2)c1 (centres undefined)	–	–	–	50.1µM
COc1ccc(Cn2c(CCC(=O)NCc3cccc(Cl)c3)nc3cccnc32)cc1	·	·	–	·
CCOc1ccc(Nc2oc(/C=C/c3cccc(OC)c3)nc2C#N)cc1	·	·	–	·
COCCN(C(=O)C1CC1)c1nnc(-c2ccc(C)cc2)s1	–	·	–	–
CCOC(=O)C1CCN(c2ncnc3c2nnn3C)CC1	·	·	–	·
O=C(NCCCN1CCOCC1)c1cccc(S(=O)(=O)N2CCc3ccccc32)c1	·	·	–	·
COc1ccc(-c2nc(CCNC(=O)c3ccccc3)cs2)cc1OC	·	·	25µM	·
Cc1cc(NS(=O)(=O)c2ccc(NC(=O)C(C)Oc3ccc4c(C)cc(=O)oc4c3)cc2)no1 (centres undefined)	–	–	25.1µM	–
CC1=C(C(=O)OCc2ccccc2)C(c2ccsc2)C(C#N)=C(N)O1 (centres undefined)	–	–	–	–
CC(C)CC(=O)NCc1nc2cccnc2n1Cc1ccccc1	·	·	–	·
O=C(N/N=C/c1ccc([N+](=O)[O-])s1)C(O)c1ccccc1 (centres undefined)	10µM	–	–	?
CC(C)Oc1ccc(OCCn2c(=S)[nH]c3c(N)ncnc32)cc1	–	–	–	50µM
CCC(C)(C)NC(=O)c1ccc(Sc2nncn2C)c([N+](=O)[O-])c1	–	–	–	–
O=C(COc1ccccc1)NC(=S)N1CCc2ccccc21	–	–	–	–
CCn1c(=O)c2sccc2n2c(CCCC(=O)N3CCN(c4ccc(F)cc4)CC3)nnc12	·	·	–	·
SMILES	uPA generation	TCR act	ClpP mod	Sfp PPTase inh
Cc1ccc(/C=N/N=C2/NC(=O)C(CC(=O)Nc3ccccc3)S2)o1 (centres undefined)	–	–	–	–
CC(C)CC(=O)Nc1ccc(C(=O)NN2C(=O)c3ccccc3C2=O)cc1	–	–	32µM	–
CCN1CCN(C(c2cccc(F)c2)c2c(O)cc(C)n(CCOC)c2=O)CC1 (centres undefined)	·	·	–	·
NC(=O)c1c(NC(=O)C2c3ccccc3Oc3ccccc32)sc2c1CCCCC2	–	–	–	35µM
C/C(CCc1oc2ccc(Br)cc2c1-c1ccc(C)o1)=N/O	–	–	–	?
CN(CCCN(Cc1ccc(Cl)cc1)c1ccc(Br)cn1)C(=S)NCCCc1cnc[nH]1	·	·	–	·
CC1(C)C[C@H]2C3=CCC4[C@@]5(C)CC[C@H](O)[C@](C)(CO)C5CC[C@@]4(C)[C@]3(C)C[C@H]3O[C@@H]1[C@H](O)[C@]32CO (some centres undefined)	–	–	–	·
O=C(Cn1cc(S(=O)(=O)Cc2cccc(F)c2)c2ccccc21)N1CCOCC1	–	–	–	56µM
COC(=O)c1[nH]c2cccc(OC)c2c1NC(=O)CN(C)CC1OCCO1	–	–	32µM	–
COc1ncnc2c1ncn2CCCNCCCN1CCCC1=O	·	·	–	·
O=C1NN(c2ccccc2)C(=O)/C1=C/c1ccc(-c2ccc(C(=O)O)cc2)o1	–	–	–	–
CCC1=NN2C(=N)/C(=C\c3cccn3-c3c(C)cccc3C)C(=O)N=C2S1	–	–	–	56µM
CC1=CC[C@@]2(CO)COC(c3ccccc3O)C1C2 (some centres undefined)	·	·	·	–
CCN(c1ccccc1)S(=O)(=O)c1ccc(Cl)c(NC(=O)CN(C)C2CCN(C)CC2)c1	–	–	·	79µM
O=C(/C=C/c1cccnc1)c1ccccc1O	–	–	?	45µM
CN(C)c1oc(-c2ccc(OCc3ccccc3)cc2)nc1C#N	–	–	12.6µM	–
Cc1ccc(NC(=O)c2ccccc2)cc1	–	–	–	–
CN(C)c1nc(N)nc(/C(C#N)=C/C2CC3C=CC2C3)n1 (centres undefined)	–	–	–	56.2µM
CCCC(=O)Nc1ccc(C(=O)NN2C(=O)c3ccccc3C2=O)cc1	–	–	–	–
O=C(Nc1nc2n(n1)C(c1ccccc1)C=C(c1ccccc1)N2)c1ccco1 (centres undefined)	–	–	–	56µM
CCOc1ccc2cc(C3CC(c4ccco4)=NN3S(C)(=O)=O)c(=O)[nH]c2c1 (centres undefined)	–	–	–	22µM
CN1CCN(C(c2ccc(Br)cc2)c2cc(Cl)c3cccnc3c2O)CC1 (centres undefined)	–	–	·	50µM
CCOC(=O)CSc1nc2c(c(=O)[nH]c(=O)n2C)n1CCc1ccccc1	–	–	–	–
CCOC(CCNC(=O)CCC(=O)Nc1ccc2nc(N3CCN(C)CC3)cc(C)c2c1)OCC	–	–	·	–
CCC(c1nnnn1CCOC)N(Cc1cc2c(C)cc(C)cc2[nH]c1=O)CC1CCCO1 (centres undefined)	·	–	28µM	–
SMILES	uPA generation	TCR act	ClpP mod	Sfp PPTase inh
CCN(CC)c1ccc(N=Cc2cc(Br)ccc2O)cc1	?	–	–	63µM
COc1ccc(NC(=O)NNC(=O)COc2ccc3ccccc3c2)cc1	–	–	–	–
CNC(=O)C1C(=S)NC(N)=C(C#N)C1c1ccccc1 (centres undefined)	·	–	–	4µM
O=C(O)Cc1coc2ccc3ccccc3c12	–	–	·	–
N/C(=N\OC(=O)COc1ccc2ccccc2c1Br)c1ccccn1	–	–	–	56µM
CCCCOc1ccc(CN2CCC(O)CC2)cc1	·	–	–	79µM
O=C(O)c1ccc(C2Nc3ccccc3-c3nnc(SCc4ccc(Cl)cc4)nc3O2)cc1 (centres undefined)	·	·	–	·
O=C(O)c1ccc2c(c1)ncn2C1CCCCCC1	·	–	–	89.1µM
Cc1[nH]c(=S)c(C#N)c(C)c1Cc1ccccc1	–	–	–	18µM
Cc1ccc2cc(C#N)c(NCCNC(=O)C3CC3)nc2c1C	–	–	35µM	–
CC(C)(C)c1cc(CCC(=O)NCc2cccnc2)cc(C(C)(C)C)c1O	–	–	–	22µM
COc1ccc(S(=O)(=O)NCCSCc2ccco2)cc1OC	–	·	–	28.2µM
CCCCOc1ccc(S(=O)(=O)NCc2csc(-c3ccc(OC)cc3)n2)cc1	·	·	13µM	·
O=C(NCCCN1CCOCC1)c1sc2cc(Cl)ccc2c1Cl	–	–	·	–
Cc1cc(C)c2cc(C#N)c(SCC(=O)NCc3ccco3)nc2c1	–	–	–	22µM
Cc1ccc(CSc2ncc(Cl)c(C(=O)Nc3nnc(C)s3)n2)cc1	·	·	–	·
COCCn1c(=NC(=O)C(C)(C)C)sc2cc([N+](=O)[O-])ccc21	–	–	–	–
COc1ccc(C[C@H]2CN3C(=NC[C@@H]3Cc3ccccc3)N2C[C@H](C)NC(=O)CCC2CCCCC2)cc1	·	·	·	–

Assay outcomes from PubChem BioAssay.
